Inconclusive results are not listed. Activity calls are given as the source filed them. The call rests on the fitted dose curve; in most records, active means well fitted cell-killing curve with a large enough effect; inconclusive means small, poorly fitted or top-dose-only effect, or effect the other way; inactive means flat fitted curve, though single readings scatter.
system: CASKI; assay: Primary qHTS to identify gynecologic anti-cancer compounds using libraries of approved drugs and bioactive compounds (AID 1345084); details: Gynecologic cancer cell panel viability, ATPlite luminescence, 48 h; series mostly up to 57.5 µM; activity change, negative = cytotoxicity: at the top concentration; further: nearly all actives have a fitted effect of over 55% in size
In short: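 Measured: luminescence after ATPlite addition (15 min, RT). Exposure: 48 h, 37 C, 5% CO2.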
On the % scale 0 is the no-effect control and ±100 the full control effect.

| Compound | activity change, negative = cytotoxicity |
| --- | --- |
| O=C(O)c1cc(O)c2cccc(O)c2c1O[C@@H]1O[C@H](CO)[C@@H](O)[C@H](O)[C@H]1O | -2.77% [at 38.5 µM] (inactive) |
| CNC(=O)O[C@H]1COc2ccc(N3CCN(C4COC4)CC3)cc2[C@@H]1NC(=O)c1ccc(F)cc1 | -2.42% (inactive) |
| COC(=O)[C@@]1(O)C=CC[C@@H]2[C@@]3(C)C[C@@H](c4ccoc4)OC(=O)[C@H]3CC[C@]21C | -4.66% [at 38.5 µM] (inactive) |
| CC1(C)OC(=O)C(OCC2CC2)=C1c1ccc(S(C)(=O)=O)cc1 | 3.18% (inactive) |
| CC1(O)CCC2C(C(=O)O)=COC(OC3OC(CO)C(O)C(O)C3OC(=O)/C=C/c3ccc(O)cc3)C21 (stereo not drawn) | 0.915% [at 25.3 µM] (inactive) |
| CC(=O)O[C@@H]1[C@H](O[C@@H]2O[C@H](CO)[C@@H](O)[C@H](O)[C@H]2O)[C@@H](O[C@@H]2O[C@@H](C)[C@H](O)[C@@H](O[C@@H]3O[C@H](CO)[C@@H](O)[C@H](O)[C@H]3O)[C@H]2O)[C@H](OC(=O)C23CCC4(C)C(=CCC5C6(C)CC(O)C(O[C@@H]7O[C@H](C(=O)O)[C@@H](O)[C@H](O)[C@H]7O)C(C)(C(=O)O)C6CCC54C)C2CC(C)(C)CC3O)O[C@@H]1C (stereo partly drawn) | 24.3% [at 6.55 µM] (inactive) |
| CNC(=O)Nc1ccc(OC)c(NC(=O)NC(=O)c2cc(F)c(F)cc2Cl)c1 | -1.57% (inactive) |
| C=CC(C)(O)CC/C=C(/C)C(=O)OC1C(OC2OCC(OC3OC(CO)C(O)C(O)C3O)C(OC3OCC(O)C(OC4OC(C)C(O)C(O)C4O)C3O)C2O)COC(OC(=O)C23CCC(C)(C)CC2C2=CCC4C5(C)CCC(OC6OC(CO)C(OC7OC(CO)C(O)C(OC8OCC(O)C(O)C8O)C7O)C(O)C6O)C(C)(C)C5CCC4(C)C2(C)CC3O)C1O (stereo not drawn) | 8.91% [at 6.55 µM] (inactive) |

From PubChem BioAssay (NCATS)
